Inhibition data for 40 compounds are collected here from ChEMBL document CHEMBL3433997, “St. Jude Leishmania screening dataset” (2016).

SMILES strings stand for the structures.

By inhibition is commonly meant the change of the read-out against control, counted positive when it falls.

The experiment has as its target Glucose transporter (Leishmania mexicana) (UniProt O61059). As to the kind of experiment: ST_JUDE_LEISH: Cytotoxicity at 2uM final concentration against transgenic Leishmania Mexicana promastigotes LmGT2 that are glucose transport deficient and complemented with the L. Mexicana glucose transporter 2. Activity is measured by DNA content using SYBR green in vitro. Type of experiment: functional.
As for `COc1cc(/C=N/Nc2nc(Nc3ccccc3)nc(Nc3ccccc3)n2)ccc1OCc1ccccc1[N+](=O)[O-]`, the inhibition was determined as 0.87%.

Regarding `CCN(CC)CCN(Cc1ccc(-c2ccc(C(F)(F)F)cc2)cc1)C(=O)Cn1c(SCc2ccc(F)c(F)c2F)nc(=O)c2c1CCC2`, the inhibition was determined as 3.4%.

Regarding `C=CCn1c(C)cc(C(=O)COc2ccc(S(=O)(=O)N3CCOCC3)cc2[N+](=O)[O-])c1C`, the inhibition came to 0.84%.

With `COc1cc(Cc2cnc(N)nc2N)cc(OC)c1OCCCCC(=O)O`, the inhibition was 0.75%.

For the compound `CS(=O)(=O)CCNc1nccc(N2CCc3ncnc(Nc4ccc(OCc5cccc(F)c5)c(Cl)c4)c3C2)n1`, the inhibition is -1.99%.

On to `COc1ccc(CN2CCC(CNCCc3ccccc3Oc3ccccc3)CC2)cc1`, for which the inhibition is -2.59%.

Consider `CCc1cc(OC)ccc1C1CCN(CCCCNC(=O)c2ccc(NC(=O)c3ccc(Cl)cc3)cc2)CC1`, for which the inhibition is -1.82%.

As for `CCOc1ccccc1CCNC(C)Cc1ccc(C(=O)Nc2ccc(CC(C)NCCc3cccc(Cl)c3)cc2)cc1` (stereo not given), the inhibition came out at 3.04%.

Regarding `Cc1noc(C)c1-c1cccc(CNCc2cccc(-c3ccc(-c4nc5ccccc5[nH]4)s3)c2)c1`, the inhibition was determined as 7.45%.

As for `N#Cc1cccc(NC(=O)Nc2ccc(-c3ccc(-c4nc5cc(C(F)(F)F)ccc5[nH]4)cc3)cc2)c1`, the inhibition is 4.14%.

Regarding `CC(=O)Nc1cccc(C(=O)Nc2ccc(-c3cccc(-c4nc5cc(C(F)(F)F)ccc5[nH]4)c3)cc2)c1`, the inhibition was -0.69%.

Regarding `Fc1cc(Cl)ccc1Nc1ccnc2cc(-c3ccc(CN4CCSCC4)o3)ccc12`, the inhibition stood at 8.14%.

As for `CCC(NC(=O)c1ccccc1NC(=O)c1ccc(C)cc1)C(=O)OC` (stereo not given), the inhibition came out at 0.97%.

On to `COc1cccc(-c2cc3c(NCc4ccncc4)nccc3s2)c1`, for which the inhibition was found to be 0.82%.

Turning to `CNC(=O)NC1CCN(Cc2c(-c3cccs3)nc3ccccc3c2C(=O)N[C@@H](C)C2CCCCC2)CC1`, the inhibition is -1.52%.

Turning to `CN1CCC(NC(=O)c2cc(Oc3ccc4c(c3)CCN4C(=O)Nc3cccc(C(F)(F)F)c3)ccn2)CC1`, the inhibition came to 1.74%.

On to `CC(C)NC(=O)c1cccc(-c2cccc(OCCN3CCSCC3c3ccccc3)c2)c1` (stereo not given), for which the inhibition stood at 8.53%.

As to `NC(=O)c1cccc(C(=O)Nc2cccc(-c3cccc(-c4nc5cc(C(F)(F)F)ccc5[nH]4)c3)c2)c1`, the inhibition came out at 0.83%.

For the compound `COCCNC(=O)c1ccc(OC2CCN(CC(C)=Cc3ccccc3)CC2)c(Cl)c1`, the inhibition worked out at 1.03%.

Take `N=C(NCCCCC1CCCCC1)c1cccc(C(=N)NCCCCC2CCCCC2)n1`: the inhibition is 0.14%.

Consider `COc1ccc2nc(C)cc(Nc3ccc(Cl)c(Cl)c3)c2c1`, for which the inhibition was determined as 17.3%.

On to `COc1ccc(-c2cccc(NC(=O)c3ccc(C#N)cc3)c2)cc1CN1CCN(C)CC1`, for which the inhibition came to 11.3%.

As for `Cc1cc(C(=O)CN2C(=O)NC3(CCOc4ccccc43)C2=O)c(C)n1Cc1ccc(F)cc1` (stereo not given), the inhibition stood at 1.1%.

As to `COc1cccc(CNC(=O)[C@@H]2CN(C(=O)c3ccccc3)CCN2)c1`, the inhibition came out at 0.71%.

Take `Cc1cc(N[C@@H](Cc2ccccc2)C(=O)NCCc2ccccc2)nc(NCCc2ccccc2)n1`: the inhibition came to 4.38%.

Turning to `CCn1ccc2c(N3CCCS3(=O)=O)cc(C(=O)N[C@@H](Cc3ccccc3)[C@H](O)CNC(C)(C)c3cccc(OC)c3)cc21`, the inhibition came to 1.49%.

`N#Cc1cccc(NC(=O)Nc2cccc(-c3cccc(-c4nc5ccccc5[nH]4)c3)c2)c1`: the inhibition was found to be 3.75%.

In the case of `CCc1cc(=O)[nH]c(-n2nc(C)cc2NC(=O)CC(c2ccccc2)c2ccccc2)n1`, the inhibition was -1.68%.

For `O=C(/C=C/c1ccc(Cl)c(Cl)c1)N1CCC(CCN2CCC(c3c[nH]c4cnccc34)CC2)CC1`, the inhibition is 5.81%.

As to `CCc1nc(N)nc(N)c1-c1ccc(Cl)cc1`, the inhibition was 3.36%.

In the case of `CC1CNC(c2ccc(NC(=O)c3ccc(C(=O)Nc4ccc(C5=NC(C)CN5)cc4)cc3)cc2)=N1` (stereo not given), the inhibition was 0.91%.

For the compound `COc1ccccc1CNC(=O)c1cc(OC)c(OC)cc1NC(=O)c1cccs1`, the inhibition came to 4.4%.

With `O=C(/C=C/c1ccc(Cl)c(Cl)c1)NCCCCCN1CC[C@H](NC(=O)c2ccc3c(c2)OCO3)C1`, the inhibition worked out at 3.74%.

On to `COc1ccc(CNc2cc(C)nc3sc4c(c23)CCC2(C4)OCCO2)cc1`, for which the inhibition amounted to 0.47%.

Consider `COc1ccc(CNCc2ccc(-c3cccc(-c4nc5cc(F)ccc5[nH]4)c3)cc2)cc1`, for which the inhibition is -2.49%.

`Cc1nc2cc(/C=C/C(=O)NC3CCC(CCN4CCc5ccc(C#N)cc5CC4)CC3)ccc2[nH]1` (stereo not given): the inhibition is 3.19%.

Consider `CC(=O)Oc1c(C2C=CCCC2)c(OC(C)=O)c2ccccc2c1OC(C)=O` (stereo not given), for which the inhibition came out at 1.98%.

In the case of `CN(C(=O)Nc1ccc(F)cc1)C1CCN(CCCCCNC(=O)/C=C/c2ccc(Cl)c(Cl)c2)CC1`, the inhibition amounted to 2.01%.

`CN(C(=O)Cc1ccc(Cl)c(Cl)c1)C1CCN(CCCCCNC(=O)/C=C/c2ccc(Cl)c(Cl)c2)CC1`: the inhibition is 3.27%.

On to `CC(C)(C)c1ccc(CNC(=O)c2ccc(-c3nc4cc(C(C)(C)C)ccc4[nH]3)cc2)cc1`, for which the inhibition was 1.77%.
